Experimental data published in publication PMC12864922, “TDP-43 directly inhibits mRNA accumulation in neurites through modulation of mRNA stability”.
Whole data set: some 9,900 sequences, median “r (bound/input frequency ratio)” near 0.7, cut for the highest 2% near 6.5. What follows is part of a selection rich in the highest values, with near analogues and random picks from the rest.

B1: ENSMUSG00000034801.232|Sos2|152:160 (ssRNA)
RNA: GGGAGUUCUACAGUCCGACGAUCGCUUCGAUAUCCGCAUGCUAUAACUGUCUUUAAUCUCGUGUUAACUGAAAUUUUUGAAAAGUUUUUCCAGAUUAGUAAUAUUUAAACAGAAAAUACUUUAAAAAGCUUUAUUAAAUUUUUUAAUCAGGAUAAAGCUUUGCCAUUUGGAUACUAUCAUUCAAAGUGAUCAAGCAUACAUACUUAUGCUGAUAGUGCAGUAGCAGCCAUUGUAAAGUAGCCAAAAGCCACGUUGUUUAUCUACUGGUCUGUGGCCUUUUACUGUGCUUUGUAUCAGAGUUCUCUCUUGCGGUCGCACUAGUGUGGAAUUCUCGGGUGUCAAGG
B2: ENSMUSG00000031028.95|Tub (ssRNA)
RNA: GGGAGUUCUACAGUCCGACGAUCGCUUCGAUAUCCGCAUGCUAGGUGGUCAGCAGAAAGCACUCCCACUUCAAAAGGGCCCAUUAGGCCCAAAGGGGGUUAGGAGUGGUAGGGAUAGGUGCGUGGCAGGUCCCUGCUAGGAUUGCAGGGGCCUGGCCAUGUGUAUUAGCUGGAGGCUUAGAAUGCUAGCUCAUUUGUUGCUACAGAUUUGCCCAGUGCUUGCACACGUAAGAACCCAGCUCUCAAGGCCAAAUAUCUGAGUGGAUGGGGAUGAUAGGAGUCAUCCAGUAGACUCCCUACAUCACUCUUGCGGUCGCACUAGUGUGGAAUUCUCGGGUGUCAAGG
B3: ENSMUSG00000029028.207|Lrrc47 (ssRNA)
RNA: GGGAGUUCUACAGUCCGACGAUCGCUUCGAUAUCCGCAUGCUAGUCCUAAGGACCCAGCAGCUGCACAGAGGACUUGGUGGCCCCGUGCCUUGCCAUCUGGCUGAGAAGAGAACCAGACCCUCAGCCUUCCCCCUCGACACCUUCUCGUUGGUGACCUCUGACCUUAAAGGACCAUUUCUACCUUCUGUAAAAGAACACCUGUUUGGGGUUGCGUGCGGCUUUCAUCCUAAGGCCGUGCGAGAGCCGUUAGCUGUCAGAACUAGUGAAGCUCCAGGCUCCUCGUGGCAGACCCUGGACAACGCCUCUUGCGGUCGCACUAGUGUGGAAUUCUCGGGUGUCAAGG
B4: ENSMUSG00000022095.265|Fam160b2 (ssRNA)
RNA: GGGAGUUCUACAGUCCGACGAUCGCUUCGAUAUCCGCAUGCUAUGUGUGUGUGUGUGUGAGAGAGAGAGAGAGAGAGCGAGCUAUGAAUGAAUGUGAGUGUGUGUGUGUGUGUGUGUGAGAGAGAGAGAGAGAGAGAGAGAGCUGUGAGUACACAUGGGUGCUGGUGUGGGACAGGAGCAGAUCUUGGUGGAGUGGGUCUACACUUGAGAUUUGUACUCGUUUGAGAGGCUGGGCAAUACUCAAUGCACUUUGGCAUUUGCAUGGUGUCUUCACAACAGCACAGCAAUAAACAUUGUGAUUGUCUCUUGCGGUCGCACUAGUGUGGAAUUCUCGGGUGUCAAGG
B5: ENSMUSG00000022095.264|Fam160b2 (ssRNA)
RNA: GGGAGUUCUACAGUCCGACGAUCGCUUCGAUAUCCGCAUGCUAUGUGUGUGUGUGUGUGUGUGUGAGAGAGAGAGAGAGAGAGCGAGCUAUGAAUGAAUGUGAGUGUGUGUGUGUGUGUGUGUGAGAGAGAGAGAGAGAGAGAGAGAGCUGUGAGUACACAUGGGUGCUGGUGUGGGACAGGAGCAGAUCUUGGUGGAGUGGGUCUACACUUGAGAUUUGUACUCGUUUGAGAGGCUGGGCAAUACUCAAUGCACUUUGGCAUUUGCAUGGUGUCUUCACAACAGCACAGCAAUAAACAUUGUCUCUUGCGGUCGCACUAGUGUGGAAUUCUCGGGUGUCAAGG
B6: ENSMUSG00000022095.258|Fam160b2 (ssRNA)
RNA: GGGAGUUCUACAGUCCGACGAUCGCUUCGAUAUCCGCAUGCUAGUGAGAGAGAGAGCGAGCUAUGAAUGAAUGUGAGUGUGUGUGUGUGUGUGUGUGUGUGAGAGAGAGAGAGAGAGAGCGAGCUAUGAAUGAAUGUGAGUGUGUGUGUGUGUGUGUGUGAGAGAGAGAGAGAGAGAGAGAGAGCUGUGAGUACACAUGGGUGCUGGUGUGGGACAGGAGCAGAUCUUGGUGGAGUGGGUCUACACUUGAGAUUUGUACUCGUUUGAGAGGCUGGGCAAUACUCAAUGCACUUUGGCAUUUGCCUCUUGCGGUCGCACUAGUGUGGAAUUCUCGGGUGUCAAGG
B7: ENSMUSG00000022095.262|Fam160b2 (ssRNA)
RNA: GGGAGUUCUACAGUCCGACGAUCGCUUCGAUAUCCGCAUGCUAUGAAUGUGAGUGUGUGUGUGUGUGUGUGUGUGUGAGAGAGAGAGAGAGAGAGCGAGCUAUGAAUGAAUGUGAGUGUGUGUGUGUGUGUGUGUGAGAGAGAGAGAGAGAGAGAGAGAGCUGUGAGUACACAUGGGUGCUGGUGUGGGACAGGAGCAGAUCUUGGUGGAGUGGGUCUACACUUGAGAUUUGUACUCGUUUGAGAGGCUGGGCAAUACUCAAUGCACUUUGGCAUUUGCAUGGUGUCUUCACAACAGCACAGCCUCUUGCGGUCGCACUAGUGUGGAAUUCUCGGGUGUCAAGG
B8: ENSMUSG00000022095.259|Fam160b2 (ssRNA)
RNA: GGGAGUUCUACAGUCCGACGAUCGCUUCGAUAUCCGCAUGCUAGAGAGAGCGAGCUAUGAAUGAAUGUGAGUGUGUGUGUGUGUGUGUGUGUGUGAGAGAGAGAGAGAGAGAGCGAGCUAUGAAUGAAUGUGAGUGUGUGUGUGUGUGUGUGUGAGAGAGAGAGAGAGAGAGAGAGAGCUGUGAGUACACAUGGGUGCUGGUGUGGGACAGGAGCAGAUCUUGGUGGAGUGGGUCUACACUUGAGAUUUGUACUCGUUUGAGAGGCUGGGCAAUACUCAAUGCACUUUGGCAUUUGCAUGGUGCUCUUGCGGUCGCACUAGUGUGGAAUUCUCGGGUGUCAAGG
B9: ENSMUSG00000022095.266|Fam160b2 (ssRNA)
RNA: GGGAGUUCUACAGUCCGACGAUCGCUUCGAUAUCCGCAUGCUAUGUGUGUGUGAGAGAGAGAGAGAGAGAGCGAGCUAUGAAUGAAUGUGAGUGUGUGUGUGUGUGUGUGUGAGAGAGAGAGAGAGAGAGAGAGAGCUGUGAGUACACAUGGGUGCUGGUGUGGGACAGGAGCAGAUCUUGGUGGAGUGGGUCUACACUUGAGAUUUGUACUCGUUUGAGAGGCUGGGCAAUACUCAAUGCACUUUGGCAUUUGCAUGGUGUCUUCACAACAGCACAGCAAUAAACAUUGUGAUUGUGUGGACCUCUUGCGGUCGCACUAGUGUGGAAUUCUCGGGUGUCAAGG
B10: ENSMUSG00000022095.265|Fam160b2|1:16;55:75;122:126 (ssRNA)
RNA: GGGAGUUCUACAGUCCGACGAUCGCUUCGAUAUCCGCAUGCUAACACACACACACACACAGAGAGAGAGAGAGAGAGCGAGCUAUGAAUGAAUGUGACACACACACACACACACACACAGAGAGAGAGAGAGAGAGAGAGAGCUGUGAGUACACAUGGGUGCUGCACACGGACAGGAGCAGAUCUUGGUGGAGUGGGUCUACACUUGAGAUUUGUACUCGUUUGAGAGGCUGGGCAAUACUCAAUGCACUUUGGCAUUUGCAUGGUGUCUUCACAACAGCACAGCAAUAAACAUUGUGAUUGUCUCUUGCGGUCGCACUAGUGUGGAAUUCUCGGGUGUCAAGG
B11: ENSMUSG00000022095.267|Fam160b2 (ssRNA)
RNA: GGGAGUUCUACAGUCCGACGAUCGCUUCGAUAUCCGCAUGCUAUGUGAGAGAGAGAGAGAGAGAGCGAGCUAUGAAUGAAUGUGAGUGUGUGUGUGUGUGUGUGUGAGAGAGAGAGAGAGAGAGAGAGAGCUGUGAGUACACAUGGGUGCUGGUGUGGGACAGGAGCAGAUCUUGGUGGAGUGGGUCUACACUUGAGAUUUGUACUCGUUUGAGAGGCUGGGCAAUACUCAAUGCACUUUGGCAUUUGCAUGGUGUCUUCACAACAGCACAGCAAUAAACAUUGUGAUUGUGUGGACAUGCUGCUCUUGCGGUCGCACUAGUGUGGAAUUCUCGGGUGUCAAGG
B12: ENSMUSG00000022095.260|Fam160b2 (ssRNA)
RNA: GGGAGUUCUACAGUCCGACGAUCGCUUCGAUAUCCGCAUGCUAGCGAGCUAUGAAUGAAUGUGAGUGUGUGUGUGUGUGUGUGUGUGUGAGAGAGAGAGAGAGAGAGCGAGCUAUGAAUGAAUGUGAGUGUGUGUGUGUGUGUGUGUGAGAGAGAGAGAGAGAGAGAGAGAGCUGUGAGUACACAUGGGUGCUGGUGUGGGACAGGAGCAGAUCUUGGUGGAGUGGGUCUACACUUGAGAUUUGUACUCGUUUGAGAGGCUGGGCAAUACUCAAUGCACUUUGGCAUUUGCAUGGUGUCUUCACUCUUGCGGUCGCACUAGUGUGGAAUUCUCGGGUGUCAAGG
B13: ENSMUSG00000032194.73|Kank2|146:150 (ssRNA)
RNA: GGGAGUUCUACAGUCCGACGAUCGCUUCGAUAUCCGCAUGCUAUUUGAAUGUCACUGGAAUGUUACAGUGUCUAUUGUCUCCUCAUCUUUACAGCAGGUCUCCACAAAGCCUGCUCACCACCCUUUGUCACCUCAUUUCAUUGUCUAGUGUACAAUAGGGUCUUGUCCACUGCCCUCCACCUCCAGACACACACUUCAGGGCCUGGGGUGUCUCUUGUGAUUGCUUUACAGAAUAAGAUUGCCGUACCUUAGCCGCCUGCCUCCAGUCAGAAAGCAGUGUUUUCAUUUGCCUUUUUCCUUUCUCUCUUGCGGUCGCACUAGUGUGGAAUUCUCGGGUGUCAAGG

Biological target: TDP-43 (Homo sapiens, UniProt Q13148 1-414)
Sequence (Q13148 whole entry): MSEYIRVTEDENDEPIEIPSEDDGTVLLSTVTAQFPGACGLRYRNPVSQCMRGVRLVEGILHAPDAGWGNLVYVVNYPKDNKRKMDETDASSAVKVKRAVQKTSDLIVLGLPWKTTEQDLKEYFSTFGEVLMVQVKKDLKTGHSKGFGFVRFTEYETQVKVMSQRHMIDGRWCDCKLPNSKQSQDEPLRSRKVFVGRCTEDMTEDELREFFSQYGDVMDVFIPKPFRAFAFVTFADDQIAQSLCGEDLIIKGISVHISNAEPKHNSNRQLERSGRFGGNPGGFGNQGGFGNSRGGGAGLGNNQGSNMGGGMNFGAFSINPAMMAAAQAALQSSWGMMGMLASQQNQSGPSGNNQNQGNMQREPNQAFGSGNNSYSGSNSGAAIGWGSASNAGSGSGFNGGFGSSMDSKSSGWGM
Assay: RNA Bind-n-Seq with designed 260-mer pool; 25 mM Tris-HCl, 150 mM KCl, 3 mM MgCl2, BSA (printed 500 mg/mL), 20 units/mL SUPERase IN; pH not stated; 500 nM RNA pool, 1 h, 4 C; TDP-43 5, 50, 500 nM; high values mean tight binding
Conditions: protein: recombinant; tags: SBP (GST cleaved off with PreScission; pGEX-GST-SBP)
Procedure, shortened: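 For each oligo, R gives binding as its mapped-read-normalized abundance after pulldown divided by its abundance in input. Bead-captured SBP-tagged TDP-43 (5, 50 or 500 nM) was incubated with 500 nM of an in vitro-transcribed 260-nt 3′ UTR oligo pool for 1 h at 4 °C in 25 mM Tris-HCl, 150 mM KCl, 3 mM MgCl2, BSA and SUPERase IN on streptavidin beads. Washed, biotin-eluted RNA was reverse transcribed, PCR-amplified and sequenced.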

Row | Binder | binding signal
1 | B1 | 0.0144 R (bound/input frequency ratio)
2 | B2 | 1.54 R (bound/input frequency ratio)
3 | B3 | 0.453 R (bound/input frequency ratio)
4 | B4 | 4.76 R (bound/input frequency ratio)
5 | B5 | 5.78 R (bound/input frequency ratio)
6 | B6 | 4.34 R (bound/input frequency ratio)
7 | B7 | 9.41 R (bound/input frequency ratio)
8 | B8 | 5.88 R (bound/input frequency ratio)
9 | B9 | 7.33 R (bound/input frequency ratio)
10 | B10 | 5.93 R (bound/input frequency ratio)
11 | B11 | 5.01 R (bound/input frequency ratio)
12 | B12 | 7.36 R (bound/input frequency ratio)
13 | B13 | 1.55 R (bound/input frequency ratio)
